High-throughput results from PubChem BioAssay.
Shown are actives, neighbours in structure and some others; about 13% of the full set was active somewhere.
MARV entry inh: Marburg virus entry inhibition | 300,000 compounds, 1.8% hits | Potency, µM (doses to about 37.8 µM), actives largely listed as inhibitors | Marburg virus pseudotyped entry inhibition, cell reporter | AID 540276; calls by dose curve; tested in HEK293 cells
FMDV antiviral: antivirals against foot and mouth disease virus; FMDV antiviral cell-based qHTS; 410,000 compounds, 1.2% hits; Potency, µM (top dose mostly 57.9 µM), most hits filed as inhibitors; AID 1159524; calls by dose curve; tested in HEK293T cells; further: read-out not given here; nearly all actives have a fitted effect of over 45% in size
HCV inhibitor: blocks hepatitis C virus. Potency, µM (titrated, usually from 41.8 µM), usual class: inhibitors. 340,000 compounds, 3.4% hits. Huh7.5.1 HCVcc-Cre infection, luciferase reporter, 44 h; active means well fitted inhibition curve with a large enough effect; inconclusive means small, poorly fitted or top-dose-only effect, or another doubt; inactive means no such curve, though single readings can be large or run the other way
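Cells (1,000/well) were plated 4 h before compound, then infected with HCVcc-Cre virus (~0.5 moi). After 44 h further culture, infection was read as luciferase luminescence following a 15 min substrate incubation at room temperature.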
Shiga toxin inh: Shiga toxin inhibition | Vero cells, Shiga toxin protein synthesis inhibition reporter | inhibition, % at 38.7 µM | 290,000 compounds, 9.2% hits | AID 2315; in the data active means inhibition mostly above about 28%, no sharp cut-off; inactive means mostly below about 43%
LASV entry inh: inhibitors of Lassa virus binding or cell entry; Lassa virus pseudotype entry inhibition, cell reporter; Potency, µM (titrated, usually from 37.9 µM), hits mostly inhibitors; 300,000 compounds, 1.2% hits; AID 540256; calls by dose curve; tested in HEK293 cells; further: nearly all actives have a fitted effect of over 50% in size
CHX counter: counter-screen for Shiga toxin inhibitors: cycloheximide protein synthesis inhibition; cell reporter, cycloheximide protein synthesis inhibition counterscreen; max response, %; 300,000 compounds, 12% hits; in the data active means max response mostly above about 13%, no sharp cut-off; inactive means mostly below about 14%; further: read at 38.3 µM for the half of the compounds with a filed dose
Of the large screens only hits and unclear results are named; the others gave an inactive call.

CC(C)(C)C(=O)Nc1ccccc1-c1nc2ccccc2[nH]c1=O	none (no result: Shiga toxin inh)
CN(C)C(=O)c1ccc(SC(=S)NCc2ccccc2)cc1	FMDV antiviral 35.5µM (no result: MARV entry inh, HCV inhibitor, Shiga toxin inh, LASV entry inh, CHX counter)
Cc1ccc(C(=O)NCC(=O)N2CCN(c3ccccc3)CC2)cc1	none (no result: MARV entry inh, LASV entry inh)
Cc1cc(C)c(C)c(S(=O)(=O)N2CCN(C(=O)c3ccncc3)CC2)c1C	none (no result: MARV entry inh, Shiga toxin inh, LASV entry inh, CHX counter)
CC(C)c1nc2cc(C(=O)N(C)C3CCOCC3)ccc2o1	Shiga toxin inh 42, CHX counter 37
COc1cccc(NC(=O)CN2CCCN(S(=O)(=O)c3ccc(Br)cc3)CC2)c1	FMDV antiviral inconclusive (no result: HCV inhibitor, Shiga toxin inh, CHX counter)
CCc1ccc(NC(=S)Nc2cc(OC)c(NC(=O)C(C)C)cc2OC)cc1	CHX counter 22.5
O=C(NCCc1ccccc1)c1ccc2nc(N3CCCCC3)sc2c1	MARV entry inh inconclusive (no result: HCV inhibitor, Shiga toxin inh, CHX counter)
C/C(=C\c1ccccc1)C(=O)NCc1ccco1	Shiga toxin inh 65.8, CHX counter 35.6 (no result: MARV entry inh, LASV entry inh)
O=C(Cc1cnn(-c2ccccc2)c1)c1ccc(O)c(O)c1O	LASV entry inh inconclusive, CHX counter 17.1
CCOC(=S)SCc1cn2cccc(C)c2n1	CHX counter 24
COC(=O)c1cccc(NC(=O)c2ccccc2)c1	Shiga toxin inh 50, CHX counter 29 (no result: MARV entry inh, LASV entry inh)
O=c1nc(Nc2ccc(OCc3ccccc3)cc2)sc2ncccc12	MARV entry inh inconclusive, LASV entry inh inconclusive
COc1cccc(/C=N/NC(=O)c2cccc3ccccc23)c1	none
Cc1cc(OCC(=O)Nc2ccccc2C)no1	none (no result: MARV entry inh, Shiga toxin inh, LASV entry inh, CHX counter)
O=C(CC1CC2CCC1C2)OCC(=O)c1c[nH]c2ccccc12 (stereo not drawn)	Shiga toxin inh 148, CHX counter 53
CCOc1ccccc1N1CCN(C(=O)c2ccccc2SCC(=O)N2CCCC2)CC1	Shiga toxin inh 27.5, CHX counter 15.2
Cn1c(COc2ccccc2)nnc1SCC(=O)Nc1nnc(C2CC2)s1	none (no result: Shiga toxin inh, CHX counter)
CC(C)CC(NC(=O)C1CCC(=O)N1)C(=O)NC(CC(C)C)C(=O)N1CCCC1C(N)=O (stereo not drawn)	none (no result: MARV entry inh, LASV entry inh)
O=C(Nc1cc(Cl)ccc1Cl)c1cc2nc(-c3ccc4c(c3)OCO4)cc(C(F)(F)F)n2n1	none (no result: HCV inhibitor, Shiga toxin inh, CHX counter)
Cc1cccc(CC(C)NC(=O)c2cc(COc3ccc(F)cc3F)on2)n1 (stereo not drawn)	Shiga toxin inh 45.3, CHX counter 49.1 (no result: MARV entry inh, LASV entry inh)
Cc1ccc(S(=O)(=O)NC(=NCc2ccccc2)c2ccc(F)cc2)cc1	none
C/C(=N\NC(=O)COc1ccccc1[N+](=O)[O-])c1cccs1	Shiga toxin inh 65.7, CHX counter 43.3
COc1cccc(-c2ccc(SCc3ccccn3)nn2)c1	MARV entry inh inconclusive, Shiga toxin inh 77.3, LASV entry inh inconclusive, CHX counter 41.9
O=C(Cn1cnc([N+](=O)[O-])c1)Nc1cc(Oc2ccc(Cl)cc2Cl)cc([N+](=O)[O-])c1	MARV entry inh inconclusive, HCV inhibitor 6.31µM, LASV entry inh inconclusive
CNC(=O)[C@@]1(C)C=C[C@@H](Cc2ccccc2)N1C(=O)OC	CHX counter 21.8
COC(=O)c1ccc(NC(=O)Nc2ccc(OC)cc2)cc1	MARV entry inh inconclusive, Shiga toxin inh 60
O=C(COC(=O)c1cn(-c2ccccc2)nc1-c1ccccc1)c1cccc([N+](=O)[O-])c1	none
O=C(COC(=O)c1ccco1)Nc1cccc(Br)c1	none
c1ccc(N/N=C(\Cc2ncc[nH]2)c2ccccc2)cc1	none
CC(=O)Nc1ccc(SCC(=O)Nc2ccccc2-c2ccccc2)cc1	FMDV antiviral inconclusive
CCOC(=O)N1CCN(C(=O)c2noc3c2COc2ccccc2-3)CC1	CHX counter 20 (no result: MARV entry inh, LASV entry inh)
O=C(NNC(=O)C1C2C=CC(C2)C1C(=O)O)c1ccccc1 (stereo not drawn)	MARV entry inh inconclusive, Shiga toxin inh 101, CHX counter 39
O=C(O)c1ccccc1Nc1ccc(OC(F)F)cc1	MARV entry inh inconclusive, Shiga toxin inh 43, LASV entry inh inconclusive, CHX counter 35
Cc1c(N2C(=O)/C(=C\c3ccccc3O)SC2=S)c(=O)n(-c2ccccc2)n1C	FMDV antiviral inconclusive (no result: MARV entry inh, LASV entry inh)
COc1ccc(C(=O)NCCc2ccccc2)cc1[N+](=O)[O-]	Shiga toxin inh 50.1, LASV entry inh inconclusive, CHX counter 31.6
